Only some compounds are listed: those with a hit (about 2.3% of all), similar ones and a draw of the others.
FUS suppressor: FUS proteinopathy suppression in yeast | 390,000 compounds, 0.24% hits | S. cerevisiae FUS-expressing, growth rescue, OD600, 24 h | Potency, µM (doses to about 76.6 µM), most hits filed as activators; note: nearly all actives have a fitted effect of over 55% in size
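Steps: raffinose overnight preculture; dilution to OD 0.005 in 2% galactose minimal medium; compound addition (concentration series); 24hr at 30C, 99% humidity; absorbance read at 600 nm.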
aSyn rescue: rescues yeast growth from alpha-synuclein toxicity. Yeast expressing alpha-synuclein, growth rescue, BacTiter-Glo, 24 h. Potency, µM (doses to about 46.1 µM), actives largely listed as activators. 370,000 compounds, 0.14% hits; note: nearly all actives have a fitted effect of over 65% in size
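Screening used galactose-induced yeast with toxic alpha-synuclein levels, exposed to compound for 24 hr at 30 deg C. Cell growth, read with BacTiter-Glo luminescence, gave the measured signal.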
TDP43 rescue: rescues yeast growth from TDP-43 toxicity; Potency, µM (series often up to 46.1 µM), usual class: activators; AID 652104; 410,000 compounds, 1.8% hits; TDP-43 expressing yeast growth rescue, BacTiter-Glo, 24 h; note: nearly all actives have a fitted effect of over 50% in size
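Galactose-induced TDP-43 yeast, OD600=0.02, compound pinned; 24 hr, 30 deg C; BacTiter-Glo luminescence for growth. Inhibitors of TDP-43 toxicity read as activators.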
Abeta rescue: A-beta toxicity reversal in yeast; yeast expressing A-beta42, growth rescue, OD600, 48 h; response scale: 0% DMSO, 100% iron-clioquinol control; 410,000 compounds, 0.063% hits; Potency, µM (titrated, usually from 46.1 µM), hits mostly activators; note: nearly all actives have a fitted effect of over 55% in size
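Yeast A-beta toxicity model in growth medium with pinned compounds, 48 h at 30 C; growth read as absorbance at 600 nm. Normalized to FeCl3/clioquinol equimolar mix (positive) and DMSO (negative).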
pAkt inh: blocks phosphorylation of Akt | Neuro2A IGF-stimulated pAkt S473 HTRF, 20 min; stronger effect = lower value | activity change, % for hits at 50 µM | 360,000 compounds, 0.32% hits | AID 651550; in the data active = activity change below about -80%; inconclusive = mostly about -51% to -80%
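Neuro2A cells in DMEM with 0.5% FBS, overnight at 37 deg C, given compound at single 50 µM final, then IGF (6 nM final) for 20 min at 37 deg C. Lysed; phospho-Akt Ser473 by HTRF after 24 h, 665/615 ratio.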
A number is an active result; i = inactive; ? = inconclusive; nt = no result shown; [ ] = remark or other dose. Unless noted, calls come from the whole dose curve; as a rule, active = well fitted curve in the direction sought with a large enough effect; inconclusive = small, poorly fitted or top-dose-only effect, or another doubt; inactive = no such curve, though single readings can be large; an effect the other way counts as inactive or inconclusive.

SMILES | FUS suppressor | aSyn rescue | TDP43 rescue | Abeta rescue | pAkt inh
O=C1Nc2ccc(Br)cc2/C1=C/C(=O)c1ccc2c(c1)OCO2 | i | i | i | i | i
CCc1ccc(-c2ccc3nnc(SCC(=O)Nc4cccc(C(C)=O)c4)n3n2)cc1 | i | nt | i | i | nt
O=C1c2ccccc2C(=O)N1CCc1csc(-c2ccccc2)n1 | i | ? | 12.6µM | i | i
Cc1cc(C)cc(NC(=S)/N=C(\N)Nc2nc(C)c3ccccc3n2)c1 | nt | i | 15.8µM | i | i
NC(=S)NN=Cc1nccc2c(C(F)(F)C(F)(F)C(F)(F)F)cccc12 | i | 7.08µM | ? | i | i
CN(C(=S)Oc1ccc(C(=O)Nc2ccccc2)cc1)c1ccccc1 | nt | i | 13µM | i | i
CCn1c(SCC(=O)NC2CC2)nnc1-c1cccs1 | i | i | i | i | i
Cc1ccc(C(=O)c2coc3ccc(O)c(Cl)c23)cc1 | i | i | 16µM | i | i
COc1cccc(NC(=O)Nc2cc(-c3cn4cccnc4n3)ccc2OC)c1 | i | i | i | i | nt
O=C(Nc1ccc(F)cc1F)N1CCCC(c2nc(-c3ccc(F)cc3)no2)C1 (configuration not stated) | ? | i | 12.6µM | i | i
N#C/C(=C\c1c(Cl)cccc1Cl)c1nc2ccccc2[nH]1 | i | i | 11µM | i | i
N#CC(C#N)=C1C(=O)N(CCN2CCOCC2)c2ccccc21 | i | i | i | i | i
Cc1ccc(S(=O)(=O)N(C)C[C@@H]2Oc3ncc(C#CCC(C)C)cc3C(=O)N([C@H](C)CO)C[C@H]2C)cc1 | 28µM | i | 25µM | i | i
O=C(COc1ccccc1F)Nc1ccc2nc(SCC(=O)N3CCOCC3)sc2c1 | i | nt | i | i | nt
O=C(Nc1nnc(-c2ccco2)o1)c1ccc2ccccc2c1 | nt | i | i | ? | i
CCCN1CNc2c(c(=O)[nH]c(=S)n2CCC(C)(C)C)C1 | nt | i | nt | nt | nt
O=C(Nc1ccccc1Cl)N1CCC2(CC1)Oc1ccccc1C(=O)N2Cc1ccc(F)cc1 | i | nt | i | i | nt
CC(=O)c1cccc(NC(=O)CN2C(=O)CC(c3ccc(C)cc3C)=Nc3ccccc32)c1 | i | nt | i | i | nt
CC(C)(N[C@@H](Cc1c[nH]c2ccccc12)C(=O)NCC(c1ccccc1)c1ccccc1)C(=O)NC1CCCCC1 | 14µM | nt | nt | nt | nt
NC[C@H]1O[C@@H](n2cnc3c(N)ncnc32)[C@H](O)[C@@H]1O | nt | i | nt | nt | nt
Cc1cc(-c2csc(N)n2)c(C)n1C | i | i | i | i | i
Cc1cccc(CCNC(=O)c2cnc3c(C)cccn3c2=O)c1 | i | nt | 28.2µM | i | nt
OC(c1ccccc1)c1nc(-c2cccc(F)c2)cs1 (configuration not stated) | i | i | ? | i | i
COc1ccc(NC(=O)C2CCCN(c3nnc(C)c4c(C)n(-c5ccccc5)nc34)C2)cc1Cl (configuration not stated) | ? | nt | i | i | nt
Cc1ccc(CCNC(=O)c2ccc(CSCc3ccccc3C)o2)cc1 | i | nt | i | i | nt
SMILES | FUS suppressor | aSyn rescue | TDP43 rescue | Abeta rescue | pAkt inh
O=[N+]([O-])c1cc(C(F)(F)F)ccc1NCC1CCCO1 (configuration not stated) | i | i | 14µM | i | i
CC(Oc1ccccc1)C(=O)Nc1ccccc1C(=O)OCc1cc(=O)n2nc(C(C)C)sc2n1 (configuration not stated) | i | nt | i | i | nt
CCCOC(=O)c1ccc(NC(=O)C2CCCO2)cc1 (configuration not stated) | i | i | ? | ? | -118.9%
Cc1cc(C)c(NC(=O)CN2C(=O)c3cccnc3Oc3ccc(C)cc32)c(C)c1 | i | nt | i | i | nt
Clc1cccc(Nc2nc(-c3ccncc3)cs2)c1 | i | i | 13µM | i | i
Cc1cc(NC(=O)CSc2ncc(C(=O)Nc3ccc(F)cc3)c(=O)n2C)no1 | i | nt | i | i | nt
CC1CC1c1ccc(/C=C(\C#N)C(=O)Nc2ccc(Cl)cc2)o1 (configuration not stated) | nt | i | i | i | i
Cc1ccccc1CCNC(=O)c1cc(C2CC2)nc2c1cnn2C(C)C | i | i | 35µM | i | i
Cc1cccc(N2CCN(C(=O)c3cccn4c(=O)c5cc(Cl)ccc5nc34)CC2C)c1 (configuration not stated) | i | nt | i | i | nt
Cc1ccccc1N1CCN(CCN2C(=O)CC(=C3c4ccccc4-c4ccccc43)C2=O)CC1 | ? | i | i | i | i
O=[N+]([O-])c1ccc(/C=N/NC(=S)Nc2ccccc2F)o1 | i | i | 13µM | i | i
Clc1ccc(Nc2nc(-c3cccnc3)cs2)cc1 | i | i | i | i | nt
COc1ccc(CNC(=O)C(C#N)c2nc3ccccc3nc2N2CCCC2)cc1 (configuration not stated) | i | i | i | i | -83.6%
Cc1cccc(/C(N)=N/OC(=O)Cc2cccc3ccccc23)c1 | i | i | 11.2µM | i | i
Cc1nnc(NC(=O)c2ccc3ccccc3c2)o1 | i | ? | ? | 15.8µM | i
Cc1cccc(N2C(=O)C(O)=C(C(=O)c3cccs3)C2c2ccc(C(C)C)cc2)n1 (configuration not stated) | i | i | 28.2µM | i | i
COc1ccc(N2CCN(C(=O)c3cc4c(-c5cccc(OC)c5)nn(C)c4s3)CC2)cc1 | ? | i | 16µM | i | i
CCS(=O)(=O)CCSc1nc2ccccc2o1 | i | i | i | i | i
CCOc1ccc2nc(N3CCCC(C(=O)Nc4cc(Cl)c(OC)cc4OC)C3)sc2c1 (configuration not stated) | i | nt | i | i | nt
O=S(=O)(c1ccccc1)c1cnn2c(C(F)(F)F)cc(-c3ccc(F)cc3)nc12 | i | i | i | i | i
Cc1ccc(Sc2cnccc2C#N)cc1 | i | i | 12.6µM | i | i
Cn1c(=O)c2c(-c3ccccc3Br)n(C(C)(C)C)cc2n(C)c1=O | i | nt | i | i | nt
NC(=S)NN=Cc1nccc2ccccc12 | i | 20µM | i | ? | i
O=C(COc1ccc(Br)cc1Br)NC(=O)NC1CCCC1 | i | i | i | i | i
CCCCCCSc1cc(-c2nc3cnccn3c2NCCCC)ccc1OC | ? | i | i | i | i
SMILES | FUS suppressor | aSyn rescue | TDP43 rescue | Abeta rescue | pAkt inh
CC12CCC(C(=O)N(CSC(=S)N/N=C\c3ccccc3O)C1=O)C2(C)C (configuration not stated) | i | ? | 25.1µM | ? | i
O=C(O)c1ccc(N2C(=O)CSC2=S)cc1 | i | 10µM | ? | i | i
COc1ccc(N2CCN(C(=O)C3CCN(S(=O)(=O)c4cnc[nH]4)CC3)CC2)cc1 | i | nt | i | i | nt
CCn1cc2nc(SCC(=O)Nc3cc(OC)ccc3OC)n(Cc3ccc(Cl)cc3)c(=O)c2n1 | ? | nt | i | i | nt
Cc1c(C2(O)CCCCC2)[nH]c2ccc(C(F)(F)F)cc12 | i | i | 3.55µM | i | i
Clc1cccc(Cc2c(-c3ccccc3)nc3ccc(Cl)cn23)c1 | i | i | 31.6µM | i | i
C=Cc1ccc(Cn2c(C(=O)O)c(CNC3CCCCC3)c3ccc(OC)cc32)cc1 | ? | nt | i | i | nt
